# This excerpt belongs to a sample that is enriched for hits.
# Pf Dd2 growth: qHTS Primary assay for Inhibitors of Plasmodium falciparum Dd2 growth in vitro; AID 1347417, 2020; Potency, µM (titrated, usually from 28.9 µM), for the others: top-dose activity, negative = inhibition, actives largely listed as inhibitors; P. falciparum Dd2 growth, SYBR Green, 72 h; actives 4.3% (n = 120,000); active = well fitted inhibition curve with a large enough effect;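 also: plate controls were DMSO vehicle for no effect and reference drug for full effect; nearly all actives have a fitted effect of over 65% in size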
#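 Readout: SYBR Green fluorescence, 485 nm excitation, 535 nm emission, after ~16 h lysis at 37C. Before that, Dd2-infected red cells (2.5% hematocrit) grew 72 h with compound, 29 uM top final concentration.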
# The depositor's hits bear a star; i = inactive; [ ] = dose if it differs, or a comment. Potency is read from the fitted curve at half-maximal effect.
SMILES,Pf Dd2 growth
Cc1ccc([S+](=O)([O-])N2CCC(N3CCCCCC3=O)CC2)cc1,1%
Cc1ccccc1C(=O)Nc1ccc([C@H]2OCC(=O)N(Cc3ccncc3)[C@@H]2CO)cc1,17%[44.1 µM]
O=C(NCc1ccccn1)c1ccc2c(c1)n(Cc1cccc(F)c1)c(=O)c1ccnn12,5µM*
COCCCNC(=O)N1CCCOCCNC(=O)[C@@H]2CCC[C@@H]21,6%
Cc1ncoc1C(=O)N1CCC2(CCCN(CC3CCCCC3)C2=O)C1 (configuration not stated),-4%
CCOC(=O)c1c(C)n(-c2ccc(OC)cc2)c2ccc(OC(=O)COc3ccccc3)cc12,11µM*
Cc1cnc(C(=O)N2CCC3(CC2)c2[nH]c4ccccc4c2CCN3C)cn1,i
Cc1nn(-c2ccc(F)cc2)c(Oc2cccc(F)c2)c1CCC(=O)N1CCSCC1,7.9µM*
COc1ccc([C@@H]2CN(C(=O)Nc3ccc(C)cc3)[C@@H]3C4CCN(CC4)[C@@H]32)cc1,-10%
NC(=O)CNC(=O)[C@@]1(O)C[C@@H](O)[C@H](O)[C@@H](NC(=O)Nc2ccc(OC(F)(F)F)cc2)C1,-14%
Cc1cnc(C2CC2)n1C1CCN(C(=O)NC(C)C)CC1,-14%
C#C[C@H]1CN2CC[C@H]1C[C@@H]2CNS(=O)(=O)c1cccs1,8.9µM*
CCOc1ncccc1C(=O)N(C)Cc1nc(-c2ccccc2)no1,-17%
Cn1c(=O)n([C@H]2CCCN(C(=O)C3CC3)C2)c2ncccc21,-5%
CC(NC(=O)Cn1c(=O)oc2cc(S(=O)(=O)N3CCCCCC3)ccc21)c1ccccc1 (configuration not stated),17%
COc1ccccc1Cn1c(C(C)NC(=O)OCc2ccccc2)nc2cccnc21 (configuration not stated),-22%
N#Cc1ccc(CN2CC[C@H](c3nnc(Cc4ccccc4)o3)C2)cc1,i
O=c1[nH]c2cccnc2n1C1CCCCC1,i
Cc1cc(C(=O)NCCCOC(C)C)c2c(C3CCNCC3)noc2n1,0%
CCCNC(=O)N(C1CCOCC1)C1CCN(S(=O)(=O)c2cn(C)cn2)CC1,-1%
Cc1nc(-c2ccccc2)cc([C@H]2CN3CC[C@H]2C[C@@H]3CNC(=O)N2CCOCC2)n1,i
Cc1ccc(C)c(NS(=O)(=O)c2ccc3c4c(cccc24)C(=O)N3)c1,-18%
CCOc1ccccc1C(=O)N1CCC[C@H]1c1nc(-c2ccc(C)cc2)no1,i
COc1ccc(C(=O)N2CCCC(CN3CCOCC3)CC2)cc1OC (configuration not stated),-2%
Cc1cccc(Cn2c(CN3CCC(C(=O)NC(C)C)CC3)cc3ccccc32)c1,-18%
SMILES,Pf Dd2 growth
CC1=C[C@@H](CO)[C@H](C(C)C)C[C@H]1CC(=O)N1CCN(c2ccccn2)CC1,i
Cc1cccc(Cn2c(CN3CCC(C(=O)NCc4cccnc4)CC3)cc3ccccc32)c1,i
COc1ccc(C)cc1NC(=O)N1CCC(OC2CCN(Cc3ccccc3)CC2)CC1,11µM*
O=C(O)Cn1ccc2cc(OCC3CCN(C(=O)C4CCCC4)CC3)cnc21,i
CCOC(=O)N1CCC(NC(=O)c2ccc3c(c2)N(Cc2cc(C)ccc2C)C(=O)c2ccccc2S3(=O)=O)CC1,11µM*
CCOC(=O)C1(Cc2ccccc2C)CCCN(C(=O)c2csc(C)n2)C1 (configuration not stated),-3%
CCc1nnc2ccc(NC3CC3)nn12,2%
COc1ccc(-n2cc(-c3ccccc3)c3c(SC(C)C(C)=O)ncnc32)cc1 (configuration not stated),8%
O=C1CC2CCN(CC3CCNC3)CC2CCN1 (configuration not stated),14%[44.1 µM]
COc1ccc(-c2cc3nc4c(c(=O)n3[nH]2)CN(C(=O)CN(C)S(=O)(=O)c2cnc[nH]2)CC4)cc1,-17%[5.79 µM]
CC(C)c1ccc(S(=O)(=O)N2CCC(CC(=O)NCc3ccccc3)C2)cc1 (configuration not stated),i
COc1ccc(-c2cc([C@H]3CN4CC[C@H]3C[C@@H]4CNC(=O)C(C)(C)C)n(C)n2)cc1OC,i
COCc1nc2nc(-c3ccccc3)c(-c3cccnc3)cc2n1C,-6%[44.1 µM]
COc1cc2c(cc1OC)C(COc1ccc(C(C)C)cc1)N(C(=O)c1ccc(S(=O)(=O)N3CCCC3)cc1)CC2 (configuration not stated),13µM*
COc1c(C)cccc1C(=O)N1CCC2(CC1)CNC(C(=O)O)C2 (configuration not stated),-16%
CCc1ccccc1NC(=O)N(C)CC1CCOC1 (configuration not stated),i
CCc1nc2c(c(-c3ccc(Cl)cc3)n1)CN(Cc1ccc(N(C)C)cc1)CC2,8.9µM*
CCC1(N2CCN(C(=O)Nc3cc(Cl)ccc3OC)CC2)CCN(C(=O)NC)C1 (configuration not stated),-13%
CC(C)(C)c1cn(C[C@H]2CC3CCN2C[C@@H]3C(=O)Nc2nccs2)nn1 (some centres not stated),i
O=C(c1ccc2nc[nH]c2c1)N1CCC(CO)(CCCc2ccccc2)CC1,13%
COc1ccc(C(=O)N2CCC(c3nc4ccccc4s3)CC2)cc1Cl,94%
Cc1nc(N2CCN(C(=O)COc3ccccc3)CC2)cc(C(F)(F)F)n1,-4%
O=C(c1ccccc1Cl)N1CCC(c2nc3ccccc3s2)CC1,88%
CC(C)NC(=O)c1ccccc1OCC1CCCN(CC2=Cc3ccccc3OC2)C1 (configuration not stated),-21%
COC1CCOC2(CCN(C(=O)c3cccc(C)c3)CC2)C1 (configuration not stated),i
SMILES,Pf Dd2 growth
CCN(C(=O)c1ccc2c(c1)N(S(C)(=O)=O)CC2)c1ccccc1C,i
CCOc1ccc2c(n1)CCN(C(=O)Nc1cc(C)ccc1C)C2,-15%
COc1ccc(CN2CCOC[C@H](Oc3ccccc3)C2)cc1,7.1µM*
C#C[C@H]1CN2CC[C@H]1C[C@@H]2CNS(=O)(=O)Cc1ccccc1,7.1µM*
O=C(Cn1nc(-c2ccc(Cl)cc2)c2ccccc2c1=O)Nc1cccc(C(F)(F)F)c1,16%
CCOc1ccccc1NC(=O)Cn1c(N2CCN(c3ccccc3)CC2)nc(C)cc1=O,5.6µM*
COc1ccc(-c2cc3nc(C)c(CCC(=O)N4CCN(c5ccccc5)CC4)c(C)n3n2)c(OC)c1,30%
COc1ccc(-c2cc([C@H]3CN4CC[C@H]3C[C@@H]4CNS(=O)(=O)c3ccccc3)n(C)n2)cc1,i
COc1ccccc1-c1cc2nc(C)c(CCC(=O)NCCc3ccc(SC)cc3)c(C)n2n1,13µM*
Cc1cn2nc(C(=O)NCc3ccc(F)cc3)cc2c(=O)[nH]1,-8%
Cc1nc(-c2ccc(C(F)(F)F)cc2)cc([C@H]2CN3CC[C@H]2C[C@@H]3CNC(=O)C2CC2)n1,i
Cc1ccc(Nc2c(-c3ccc(C)s3)nc3ncccn23)cc1,-19%
COc1ccc(CCNC(=O)c2c(OC)cc(=O)n3c2CCCC3)cc1OC,39%
CCc1cccc(NC(=O)Nc2csc3c2CCCC3)c1,10µM*
